The panel holds about 83,000 compounds, 20% with a hit somewhere; the sample as a whole holds those more often.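 Testing used 96-well plates and a 48-hour single-concentration exposure. Example: -40 means 40% of the starting cells died.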 A number with no mark means an inactive call. Calls of active or inactive are those of the source. The calls were made as follows: active = growth percent below 10; inactive = the rest.

The assay deals with MDA-MB-468 breast. Description: NCI-60 one-dose screen, 48 h (100 = growth as untreated, 0 = no growth, -100 = all killed). The following applies: 10 µM unless noted.
In the case of `Nc1c(Cl)cc(N=Nc2ccccc2)cc1Cl`, the growth was -61.3% (active).

Take `COc1cc(OC)c(/C=C/C(=O)c2c(O)cc(OC)c(C3CCN(C)CC3)c2OC)c(OC)c1`: the growth is -91.1% (active).

As to `CC1(C)N=C(N)N=C(N)N1c1ccc(F)c(C(F)(F)F)c1`, the growth was 65.1%.

For `C=C(c1ccc(C(=O)O)cn1)c1cc2c(cc1C)C(C)(C)CCC2(C)C`, the growth is 91.5%.

As to `Cc1ccc2c(C(C[N+](=O)[O-])c3ccco3)c(-c3ccccc3)[nH]c2c1` (stereo not given), the growth was 8.5% (active).

For `O=c1nc(N2CCOCC2)oc2c(-c3cccc4ccccc34)cccc12`, the growth is 76.5%.

Turning to `CCCS(=O)(=O)Nc1ccc(F)c(C(=O)c2c[nH]c3ncc(-c4ccc(OCCCC5CCCCN5)nc4)cc23)c1F` (stereo not given), the growth is 69.6%.

Take `Cc1ccc(S(=O)(=O)n2cc(-c3csc(-c4cn(C)c5ncccc45)n3)c3ccccc32)cc1`: the growth is 38.6%.

For the molecule `Cc1cc(=O)oc2cc(OCCCOc3ccc(/C=C/C(=O)Nc4ccc(Cl)cc4)cc3)ccc12`, the growth was 73.9%.

On to `COC(=O)c1nc(-c2ccccc2)oc1S(=O)(=O)NCC(c1ccc(Cl)cc1)N1CCCCC1` (stereo not given), for which the growth was 37%.

For `CC1(C)CC[C@]2(C(=O)NCC#CCN3CCOCC3)CC[C@]3(C)C(=CC[C@@H]4[C@@]5(C)Cc6c([nH]c7ccccc67)C(C)(C)[C@@H]5CC[C@]43C)[C@@H]2C1`, the growth was 90.8%.

On to `COc1ccc(-c2nn(-c3cccc(NC(=O)Nc4cccc(C(F)(F)F)c4)c3)cc2-c2ccncc2)cc1Cl`, for which the growth was 27.5%.

On to `CC(=O)Nc1ccc2cc3ccc(NC(C)=O)cc3nc2c1`, for which the growth is 56.5%.

With `O=c1[nH]nc(-c2ccccc2)c2c(-c3ccccc3)onc12`, the growth is 1.46% (active).

In the case of `Cc1ccc(N(CC2=NCCN2)c2cccc(O)c2)cc1`, the growth is 93.3%.

For `O=C1CNc2cc(Cl)ccc2N1`, the growth was 117%.

In the case of `Cc1ccc(S(=O)(=O)n2cc(CNc3ccc(N4CCOCC4=O)cc3)c3ccccc32)cc1`, the growth was -9.46% (active).

In the case of `CCCCC(C=O)(C=C=C(C)C)CC` (stereo not given), the growth is 108%.

For `Cc1ccc(C)c2c(C)c(C(=O)Nc3cccc(-n4cccn4)c3)oc12`, the growth is 27.8% [50 µM].

For the molecule `CN1C(=O)N(C)C2Nn3c(s/c(=C4\C(=O)N(CCc5ccccc5)c5ccccc54)c3=O)=NC21` (stereo not given), the growth is 39%.

Consider `O=C(CCCCC[P+](c1ccccc1)(c1ccccc1)c1ccccc1)NC(COC(=O)C(Cl)Cl)(COC(=O)C(Cl)Cl)COC(=O)C(Cl)Cl`, for which the growth was 84.4%.

`COc1ccc(Nc2ncc(Br)c(NCCCNC(=O)C3CCC3)n2)cc1`: the growth was 71.2%.

Regarding `O=C(Nc1ccc(N=Cc2c(O)[nH]c3ccccc23)cc1)Nc1nccs1`, the growth is -2.28% (active).

Regarding `COc1ccc2nc(C)cc(Nc3ccccc3O)c2c1`, the growth is 63.5%.

Turning to `Cc1ccc(S(=O)(=O)Oc2ccccc2-c2ccccc2)cc1`, the growth is -3.07% (active).

For the molecule `CCCC(=O)OCC(COC(=O)CCC)OC(=O)CCC`, the growth was 89%.

For the molecule `Cc1nn(-c2ccccc2)cc1/C=C1\SC(N2CCCCC2)=NC1=O`, the growth was 96.3%.

For the molecule `COc1cnc2c(c1)C(=O)c1c-2n(CCCN2CCC(O)CC2)c(=O)c2cc(Cl)ccc12`, the growth was 38.5%.

Regarding `CCOC(=O)/C(=C/c1c(-c2ccccc2)[nH]c2ccccc12)C(=O)c1ccc(Cl)cc1`, the growth was 19.8%.

As for `O=C(NCCN1CCCC1)n1cc(-c2ccncc2)c(-c2cc(O)cc(Cl)c2)n1`, the growth is 75.8%.

For `O=C(CCCCCCCCC(=O)N/N=C\c1ccccc1O)N/N=C\c1ccccc1O`, the growth was -28.4% (active).

On to `Cc1cc(C)c(C=O)c(C)c1`, for which the growth was 94.1%.

Consider `C=CCOC(=O)C(=O)OCC=C`, for which the growth is 104%.

Turning to `COc1ccc2c(O)c(/C=C3\N=Nc4ccccc43)oc2c1C[C@@H]1CCNC[C@H]1F`, the growth was 74.4%.

On to `O=C(NC(=S)Nc1ccc(-c2nc3ccccc3[nH]2)cc1)c1ccc2ccccc2c1`, for which the growth was 13.6%.

For `Clc1ccc(C(/C=C/c2sc(Cl)nc2Cl)=N/Nc2cc(Cl)cc(Cl)c2)cc1`, the growth is 107%.

Consider `CCOC(=O)/C(=C\c1ccccc1Cl)P(=O)(OCC)OCC`, for which the growth was 43.5%.

Regarding `Nc1nc(=O)c2ccccc2s1`, the growth is 109%.

On to `O=C(Nc1ccc(Br)cc1)C1=NCCCCN1`, for which the growth was 97.6%.

As for `Cc1ccc(-c2nc(N3CCNCC3)c3oc(-c4ccccc4)nc3n2)cc1`, the growth was -31.4% (active).
